Measurements published in PubChem BioAssay (NCI).
Compounds without any hit were thinned out: in the full panel of roughly 83,000, 20% have a hit.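 Results are percent growth after 48 hours of single-concentration exposure. 100 means growth as in untreated cells, lower positive values show inhibition; negative values down to -100 show cell death.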 A number with no mark means an inactive call. Activity calls are given as the source filed them. How the source made its calls: active means growth percent below 10; inactive means the rest.

Test system: TK-10 renal
Assay: NCI-60 one-dose screen, 48 h (100 = growth as untreated, 0 = no growth, -100 = all killed)
Conditions: 10 µM unless noted

Row | Structure (SMILES) | growth
1 | COc1cc(/C=C/C(=O)c2ccc(Nc3ncnc4ccccc34)cc2)cc(OC)c1 | 79.1%
2 | COc1ccc(C(=O)c2cc3c(N)c(C(=O)Nc4cccc(OC)c4)sc3nc2C)cc1 | 57.1%
3 | CCC(C)N(CCNc1cc(OC)cc2cccnc12)CCC(C)C (stereo unspecified) | 96.7%
4 | S=c1[nH]cccc1-c1nnc2n1Nc1nc3ccccc3cc1CS2 | 105%
5 | NC(=O)C1(N2CCCCC2)CCN(CCCC(=O)c2ccc(F)cc2)CC1 | 88.2%
6 | O=S(=O)(c1cccc(NC2=Nc3cccc4cccc2c34)c1)N1CCCC1 | 90.5%
7 | OC1(c2ccc(Cl)c(C(F)(F)F)c2)CCN(CCCC(c2ccc(F)cc2)c2ccc(F)cc2)CC1 | -50.7% (active)
8 | O=c1[nH]nc(-c2ccc(Br)cc2)cc1Cc1ccc(O)cc1 | 139%
9 | N/C(=N\N=C\c1cc2ccccc2s1)N/N=C/c1cc2ccccc2s1 | 115%
10 | COc1ccc(C(=O)c2cc3c(N)c(C(=O)Nc4ccc(Br)cc4)sc3nc2C)cc1 | 98.8%
11 | CC1=NNC(=O)C1CCC(=O)N/N=C(\C)c1ccc2ccccc2c1 (stereo unspecified) | 130%
12 | O=C(O)c1cn(C2CC2)c2cc(N3CCN(C(=O)C[n+]4cccc5ccccc54)CC3)c(F)cc2c1=O | 100%
13 | COc1ccc(Cn2nc(-c3ccccc3)c3c2CCc2cnoc2-3)cc1 | 105%
14 | O=C(O)CNC(=O)CN1C(=O)c2ccccc2C1=O | 104%
15 | O=C1CCCCCCCCC(O)C(O)CCCC(c2cccs2)O1 (stereo unspecified) | 115%
16 | CC1CCN(C(=O)OCc2nc3nc(Cl)nc(N4CCOCC4)c3[nH]2)CC1 | -91.8% (active)
17 | COc1cc(C2CC(c3cccc(Nc4ccncc4)c3)=NN2c2cc(Cl)cc(Cl)c2)cc(OC)c1OC (stereo unspecified) | 34%
18 | COC(=O)Nc1ccc(NC(=O)OC)cc1 | 94.4%
19 | COc1ccc(C(=O)c2cc3c(N)c(C(=O)Nc4cccc(Cl)c4C)sc3nc2C)cc1 | 50.9%

Row | Structure (SMILES) | growth
20 | COc1ccc(-c2nc(SC)nc(N3CCOCC3)c2C#N)cc1 | 97.5%
21 | CC(=O)NCCCS(=O)(=O)O | 102%
22 | Cn1c(COC(=O)NCCN2CCOCC2)nc2c(N3CCOCC3)nc(-c3ccccc3)nc21 | -78.8% (active)
23 | CC(C)Sc1nc(NN)c(C#N)c(-c2ccccc2)n1 | 107%
24 | COc1ccc(-c2nc(SCC(C)C)nc(N/N=C(/C)c3ccc(OC)c(OC)c3)c2C#N)cc1 | 101%
25 | COc1cc2nnn3c4ncccc4c(N=O)c3c2cc1OC | 98.8%
26 | COc1ccccc1-c1c(-c2ccc(Cl)cc2)c2cc3c(cc2[nH]c1=O)OCCO3 | 86%
27 | O=S(=O)(NCCNc1nccc(-c2c(-c3ccc(F)c(O)c3)nc3sccn23)n1)c1ccccc1 | 138%
28 | CC(C)(O)C1CCCN1C(=O)c1ccccc1I (stereo unspecified) | 107%
29 | O=C(OCc1nc2nc(Cl)nc(N3CCOCC3)c2[nH]1)n1ccnc1 | -77.4% (active)
30 | Cc1c([N+](=O)[O-])cc(C(C)(C)C)cc1[N+](=O)[O-] | 102%
31 | O=C(N/N=C/c1ccc(F)cc1)c1ccccc1Nc1cccc(C(F)(F)F)c1 | 130%
32 | COc1cccc(/C=C2\COc3ccc(-c4ccccc4)cc3C2=O)c1 | -5.26% (active)
33 | CN1CCN(c2cc(F)c(NC3=C(Cl)C(=O)c4ncccc4C3=O)c(F)c2)CC1 | 8.46% (active)
34 | Cc1cc(NC(=O)c2cnc(N3CCN(CCOCCOCCOCCOCCC(=O)N[C@H](C(=O)N4C[C@H](O)C[C@H]4C(=O)N[C@@H](C)c4ccc(-c5scnc5C)cc4)C(C)(C)C)CC3)cn2)c2ncccc2c1 | 69.3%
35 | COc1ccc(-c2ncc(-c3ccccc3)[nH]2)cc1OC | 256%
36 | O=C(CN1CCOCC1)Nc1ccc2ncnc(Nc3ccc(Oc4cccc(F)c4)c(Cl)c3)c2c1 | 39.5%
37 | O=C1Nc2c(ccc(Cl)c2Cl)/C1=C/c1ccc(F)cc1 | 109%
38 | COc1ccc(-c2nc(N/N=C/c3c[nH]c4ccccc34)nc(N3CCOCC3)c2C#N)cc1 | 104%

Test system: ACHN renal
Assay: as above
Conditions: 10 µM unless noted

Row | Structure (SMILES) | growth
39 | COc1cc(/C=C/C(=O)c2ccc(Nc3ncnc4ccccc34)cc2)cc(OC)c1 | 76.8%
40 | COc1ccc(C(=O)c2cc3c(N)c(C(=O)Nc4cccc(OC)c4)sc3nc2C)cc1 | 41.2%
41 | CCC(C)N(CCNc1cc(OC)cc2cccnc12)CCC(C)C (stereo unspecified) | 75.2%
42 | S=c1[nH]cccc1-c1nnc2n1Nc1nc3ccccc3cc1CS2 | 93.3%
43 | NC(=O)C1(N2CCCCC2)CCN(CCCC(=O)c2ccc(F)cc2)CC1 | 90.9%
44 | O=S(=O)(c1cccc(NC2=Nc3cccc4cccc2c34)c1)N1CCCC1 | 66.9%
45 | OC1(c2ccc(Cl)c(C(F)(F)F)c2)CCN(CCCC(c2ccc(F)cc2)c2ccc(F)cc2)CC1 | -86.8% (active)
46 | O=c1[nH]nc(-c2ccc(Br)cc2)cc1Cc1ccc(O)cc1 | 105%
47 | N/C(=N\N=C\c1cc2ccccc2s1)N/N=C/c1cc2ccccc2s1 | 107%
48 | COc1ccc(C(=O)c2cc3c(N)c(C(=O)Nc4ccc(Br)cc4)sc3nc2C)cc1 | 65.5%
49 | CC1=NNC(=O)C1CCC(=O)N/N=C(\C)c1ccc2ccccc2c1 (stereo unspecified) | 111%
50 | O=C(O)c1cn(C2CC2)c2cc(N3CCN(C(=O)C[n+]4cccc5ccccc54)CC3)c(F)cc2c1=O | 61%
51 | COc1ccc(Cn2nc(-c3ccccc3)c3c2CCc2cnoc2-3)cc1 | 81.4%
52 | O=C(O)CNC(=O)CN1C(=O)c2ccccc2C1=O | 103%
53 | O=C1CCCCCCCCC(O)C(O)CCCC(c2cccs2)O1 (stereo unspecified) | 94.8%
54 | CC1CCN(C(=O)OCc2nc3nc(Cl)nc(N4CCOCC4)c3[nH]2)CC1 | -100% (active)
55 | COc1cc(C2CC(c3cccc(Nc4ccncc4)c3)=NN2c2cc(Cl)cc(Cl)c2)cc(OC)c1OC (stereo unspecified) | -66.5% (active)
56 | COC(=O)Nc1ccc(NC(=O)OC)cc1 | 115%
57 | COc1ccc(C(=O)c2cc3c(N)c(C(=O)Nc4cccc(Cl)c4C)sc3nc2C)cc1 | 24.1%

Row | Structure (SMILES) | growth
58 | COc1ccc(-c2nc(SC)nc(N3CCOCC3)c2C#N)cc1 | 94.3%
59 | CC(=O)NCCCS(=O)(=O)O | 98.2%
60 | Cn1c(COC(=O)NCCN2CCOCC2)nc2c(N3CCOCC3)nc(-c3ccccc3)nc21 | -100% (active)
61 | CC(C)Sc1nc(NN)c(C#N)c(-c2ccccc2)n1 | 93%
62 | COc1ccc(-c2nc(SCC(C)C)nc(N/N=C(/C)c3ccc(OC)c(OC)c3)c2C#N)cc1 | 90.5%
63 | COc1cc2nnn3c4ncccc4c(N=O)c3c2cc1OC | -2.46% (active)
64 | COc1ccccc1-c1c(-c2ccc(Cl)cc2)c2cc3c(cc2[nH]c1=O)OCCO3 | 70.5%
65 | O=S(=O)(NCCNc1nccc(-c2c(-c3ccc(F)c(O)c3)nc3sccn23)n1)c1ccccc1 | 57.5%
66 | CC(C)(O)C1CCCN1C(=O)c1ccccc1I (stereo unspecified) | 105%
67 | O=C(OCc1nc2nc(Cl)nc(N3CCOCC3)c2[nH]1)n1ccnc1 | -100% (active)
68 | Cc1c([N+](=O)[O-])cc(C(C)(C)C)cc1[N+](=O)[O-] | 104%
69 | O=C(N/N=C/c1ccc(F)cc1)c1ccccc1Nc1cccc(C(F)(F)F)c1 | 102%
70 | COc1cccc(/C=C2\COc3ccc(-c4ccccc4)cc3C2=O)c1 | 46.8%
71 | CN1CCN(c2cc(F)c(NC3=C(Cl)C(=O)c4ncccc4C3=O)c(F)c2)CC1 | -93.1% (active)
72 | Cc1cc(NC(=O)c2cnc(N3CCN(CCOCCOCCOCCOCCC(=O)N[C@H](C(=O)N4C[C@H](O)C[C@H]4C(=O)N[C@@H](C)c4ccc(-c5scnc5C)cc4)C(C)(C)C)CC3)cn2)c2ncccc2c1 | 37.9%
73 | COc1ccc(-c2ncc(-c3ccccc3)[nH]2)cc1OC | 111%
74 | O=C(CN1CCOCC1)Nc1ccc2ncnc(Nc3ccc(Oc4cccc(F)c4)c(Cl)c3)c2c1 | 24.1%
75 | O=C1Nc2c(ccc(Cl)c2Cl)/C1=C/c1ccc(F)cc1 | 85.9%
76 | COc1ccc(-c2nc(N/N=C/c3c[nH]c4ccccc34)nc(N3CCOCC3)c2C#N)cc1 | 76.1%
